# Legend:
# Assay in all cases: DAPPL (digital affinity profiling via proximity ligation, sequencing); 10 mM Tris-HCl pH 7.5, 50 mM NaCl, 1 mM DTT, 4% glycerol, room temperature, 30 min; GST-TFs on glutathione beads, 16-mer random dsDNA library, 0.1% formaldehyde crosslink after washing; high values mean tight binding
# Settings in all cases: protein: recombinant; tags: N-terminal GST; dsDNA, one strand shown
# FLI1 = target: T1, FLI1 (Homo sapiens, UniProt Q01543 1-452)
# T1 sequence: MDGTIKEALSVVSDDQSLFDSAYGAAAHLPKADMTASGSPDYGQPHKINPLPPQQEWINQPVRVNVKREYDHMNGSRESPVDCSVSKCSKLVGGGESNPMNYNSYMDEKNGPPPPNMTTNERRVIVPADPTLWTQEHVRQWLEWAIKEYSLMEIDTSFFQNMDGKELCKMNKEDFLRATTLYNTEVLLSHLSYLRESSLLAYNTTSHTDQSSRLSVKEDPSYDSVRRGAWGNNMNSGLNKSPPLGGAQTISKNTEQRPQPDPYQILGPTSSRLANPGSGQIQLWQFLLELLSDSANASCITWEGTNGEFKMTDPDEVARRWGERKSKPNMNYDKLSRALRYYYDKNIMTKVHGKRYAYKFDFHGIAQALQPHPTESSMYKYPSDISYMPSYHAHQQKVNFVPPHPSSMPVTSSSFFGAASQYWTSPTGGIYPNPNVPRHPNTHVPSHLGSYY
# Procedure, shortened: (§1)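 A tag-only sample was pooled with DNA-barcoded human transcription factors that had been expressed in yeast as GST fusions and captured on glutathione beads. The pools were incubated for 30 min at room temperature with 200 nmole of a random double-stranded 16-mer DNA library in Tris/NaCl/DTT/glycerol buffer, then washed, crosslinked with 0.1% formaldehyde, proximity-ligated (BsaI/T4 ligase, 1 h, 37 °C), PCR-amplified and sequenced on an Illumina NextSeq500. Binding signal is each hexamer's read frequency for a factor divided by its frequency for the tag-only sample.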
# ELK1 = target: T2, ELK1 (Homo sapiens, UniProt P19419 1-428)
# T2 sequence: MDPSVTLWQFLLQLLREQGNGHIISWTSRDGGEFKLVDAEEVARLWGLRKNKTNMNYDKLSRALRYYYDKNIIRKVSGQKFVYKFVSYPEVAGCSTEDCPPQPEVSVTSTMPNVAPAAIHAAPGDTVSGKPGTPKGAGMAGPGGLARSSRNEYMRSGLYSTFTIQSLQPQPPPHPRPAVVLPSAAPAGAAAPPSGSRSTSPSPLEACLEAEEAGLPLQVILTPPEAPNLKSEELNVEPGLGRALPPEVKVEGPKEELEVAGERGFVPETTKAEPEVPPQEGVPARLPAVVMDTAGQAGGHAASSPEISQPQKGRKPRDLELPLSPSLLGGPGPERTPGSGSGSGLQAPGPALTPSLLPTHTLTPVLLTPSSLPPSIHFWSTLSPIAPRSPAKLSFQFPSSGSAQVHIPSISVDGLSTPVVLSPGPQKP
# Procedure, shortened: as §1
# GABPA = target: T3, GABPA (Homo sapiens, UniProt Q06546 1-454)
# T3 sequence: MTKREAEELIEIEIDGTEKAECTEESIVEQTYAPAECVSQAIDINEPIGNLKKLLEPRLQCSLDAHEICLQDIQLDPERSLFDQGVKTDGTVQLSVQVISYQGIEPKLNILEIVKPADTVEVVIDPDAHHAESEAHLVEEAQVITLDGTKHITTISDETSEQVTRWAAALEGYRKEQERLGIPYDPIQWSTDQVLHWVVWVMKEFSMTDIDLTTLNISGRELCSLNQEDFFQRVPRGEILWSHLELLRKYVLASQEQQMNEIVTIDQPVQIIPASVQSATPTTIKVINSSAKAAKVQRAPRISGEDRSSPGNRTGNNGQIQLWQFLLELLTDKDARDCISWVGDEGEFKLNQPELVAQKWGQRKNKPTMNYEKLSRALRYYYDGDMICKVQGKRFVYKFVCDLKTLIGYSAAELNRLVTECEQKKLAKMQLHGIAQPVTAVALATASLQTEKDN
# Procedure, shortened: as §1
# ERG = target: T4, ERG (Homo sapiens, UniProt P11308 1-479)
# T4 sequence: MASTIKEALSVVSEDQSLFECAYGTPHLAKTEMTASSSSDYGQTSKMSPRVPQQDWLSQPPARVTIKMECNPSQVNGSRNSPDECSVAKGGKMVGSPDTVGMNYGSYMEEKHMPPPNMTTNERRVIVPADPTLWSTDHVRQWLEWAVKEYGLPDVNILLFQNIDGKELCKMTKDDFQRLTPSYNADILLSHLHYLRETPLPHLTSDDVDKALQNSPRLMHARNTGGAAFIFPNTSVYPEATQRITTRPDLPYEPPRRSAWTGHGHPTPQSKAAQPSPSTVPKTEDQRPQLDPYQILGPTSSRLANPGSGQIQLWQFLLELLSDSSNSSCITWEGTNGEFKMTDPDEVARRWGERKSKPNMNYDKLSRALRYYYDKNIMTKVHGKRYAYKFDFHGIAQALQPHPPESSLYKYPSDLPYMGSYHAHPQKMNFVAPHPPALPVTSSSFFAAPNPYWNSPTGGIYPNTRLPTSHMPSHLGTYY
# Procedure, shortened: as §1
# ELF1 = ELF1 (Homo sapiens, UniProt P32519 1-619)
# Procedure, shortened: as §1
# EHF = target: T5, EHF (Homo sapiens, UniProt Q9NZC4 1-300)
# T5 sequence: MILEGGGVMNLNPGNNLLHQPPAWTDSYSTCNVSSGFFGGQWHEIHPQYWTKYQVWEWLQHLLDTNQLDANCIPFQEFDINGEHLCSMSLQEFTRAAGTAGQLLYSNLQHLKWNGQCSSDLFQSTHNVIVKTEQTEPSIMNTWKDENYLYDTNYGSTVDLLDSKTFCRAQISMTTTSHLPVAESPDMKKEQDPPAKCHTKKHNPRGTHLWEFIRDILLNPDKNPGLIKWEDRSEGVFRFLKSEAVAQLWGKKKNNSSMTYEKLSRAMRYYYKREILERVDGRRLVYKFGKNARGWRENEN
# Procedure, shortened: as §1
# SPI1 = SPI1 (Homo sapiens, UniProt P17947 1-270)
# Procedure, shortened: as §1
# SPIB = SPIB (Homo sapiens, UniProt Q01892 1-262)
# Procedure, shortened: as §1
# ELK3 = target: T6, ELK3 (Homo sapiens, UniProt P41970 1-407)
# T6 sequence: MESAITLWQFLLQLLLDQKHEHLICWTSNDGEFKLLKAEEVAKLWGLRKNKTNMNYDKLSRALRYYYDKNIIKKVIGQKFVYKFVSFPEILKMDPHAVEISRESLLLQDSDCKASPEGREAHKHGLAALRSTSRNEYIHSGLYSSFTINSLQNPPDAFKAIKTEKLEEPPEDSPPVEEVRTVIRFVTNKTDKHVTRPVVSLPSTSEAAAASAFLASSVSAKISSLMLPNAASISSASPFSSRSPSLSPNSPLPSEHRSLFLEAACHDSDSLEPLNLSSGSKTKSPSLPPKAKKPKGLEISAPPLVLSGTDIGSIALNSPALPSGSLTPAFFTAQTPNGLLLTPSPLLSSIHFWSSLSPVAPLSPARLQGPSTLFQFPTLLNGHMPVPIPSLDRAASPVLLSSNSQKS
# Procedure, shortened: as §1
# Chain of SPIB (Q01892 whole entry): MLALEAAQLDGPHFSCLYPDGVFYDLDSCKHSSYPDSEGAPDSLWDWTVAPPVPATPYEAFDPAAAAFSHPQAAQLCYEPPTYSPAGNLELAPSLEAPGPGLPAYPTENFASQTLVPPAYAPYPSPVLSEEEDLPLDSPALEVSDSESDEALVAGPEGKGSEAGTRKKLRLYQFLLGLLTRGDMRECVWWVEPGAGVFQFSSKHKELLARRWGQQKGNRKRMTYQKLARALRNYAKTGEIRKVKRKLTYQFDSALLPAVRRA
# Chain of ELF1 (P32519 whole entry): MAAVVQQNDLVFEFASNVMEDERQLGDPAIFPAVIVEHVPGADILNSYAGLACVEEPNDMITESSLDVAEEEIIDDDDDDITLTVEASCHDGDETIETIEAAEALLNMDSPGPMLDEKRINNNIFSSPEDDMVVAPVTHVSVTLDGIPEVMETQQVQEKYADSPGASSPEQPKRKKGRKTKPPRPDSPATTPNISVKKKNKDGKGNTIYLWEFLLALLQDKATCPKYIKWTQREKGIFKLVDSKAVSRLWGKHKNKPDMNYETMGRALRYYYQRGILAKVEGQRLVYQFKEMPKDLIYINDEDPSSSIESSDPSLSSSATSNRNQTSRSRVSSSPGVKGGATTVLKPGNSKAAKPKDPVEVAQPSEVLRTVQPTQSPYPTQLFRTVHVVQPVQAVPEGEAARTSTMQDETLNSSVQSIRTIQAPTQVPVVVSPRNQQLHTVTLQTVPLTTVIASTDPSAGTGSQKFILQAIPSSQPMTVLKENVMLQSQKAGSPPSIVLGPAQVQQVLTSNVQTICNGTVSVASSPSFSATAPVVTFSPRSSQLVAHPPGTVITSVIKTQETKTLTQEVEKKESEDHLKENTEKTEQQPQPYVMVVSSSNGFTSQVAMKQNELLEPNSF
sequence,measurement,setting,value
TACATC,binding signal,FLI1,"1.63 fold enrichment (6-mer frequency, TF over GST control)"
same,binding signal,ELK1,"1.67 fold enrichment (6-mer frequency, TF over GST control)"
same,binding signal,GABPA,"1.51 fold enrichment (6-mer frequency, TF over GST control)"
same,binding signal,ERG,"1.65 fold enrichment (6-mer frequency, TF over GST control)"
same,binding signal,ELF1,"1.53 fold enrichment (6-mer frequency, TF over GST control)"
same,binding signal,EHF,"1.6 fold enrichment (6-mer frequency, TF over GST control)"
same,binding signal,SPI1,"1.57 fold enrichment (6-mer frequency, TF over GST control)"
same,binding signal,SPIB,"1.65 fold enrichment (6-mer frequency, TF over GST control)"
same,binding signal,ELK3,"1.74 fold enrichment (6-mer frequency, TF over GST control)"

# Source: PMC7862700, “An all-to-all approach to the identification of sequence-specific readers for epigenetic DNA modifications on cytosine”
